Experimental data: PubChem BioAssay (NCI)
Where “and” joins values, the source holds several entries; their conditions need not be identical. Equal entries are not always repeated. About 79,000 compounds went through this panel and 15% of them were active in at least one assay; those are over-represented in the sample as a whole. Where a structure was tested more than once in an assay, its records may differ in their call. Calls of active or inactive are those of the source. No stated cut-off is given here; in the data, active means growth inhibition above about 70%; inactive means the rest.

How the values were obtained:
[1] = NCI Yeast Anticancer Drug Screen. Data for the rad50 strain (AID 155);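 further: 0% = growth of vehicle-only cultures of the same strain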; settings: S. cerevisiae rad50 strain growth inhibition, stronger effect = higher value
Outline: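 Inhibition values express reduced yeast growth in compound-treated cultures relative to vehicle-treated controls.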

[2] = NCI Yeast Anticancer Drug Screen. Data for the mec2-1 strain (AID 157); settings: S. cerevisiae mec2-1 strain, stronger effect = higher value
Outline: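 mec2-1 yeast strain, carrying an alteration in DNA damage repair or cell cycle control, was exposed to compounds; growth inhibition was measured relative to vehicle-treated controls.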

[3] = NCI Yeast Anticancer Drug Screen. Data for the sgs1 mgt1 strain (AID 161);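 further: 0% = growth of cultures given vehicle only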; settings: S. cerevisiae sgs1 mgt1 strain, stronger effect = higher value
Outline: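 This yeast growth screen uses a strain with defined DNA-repair lesions; compound-treated growth is compared with vehicle-treated growth.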

[4] = NCI Yeast Anticancer Drug Screen. Data for the cln2 rad14 strain (AID 165);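 further: 0% = growth equal to vehicle treated cultures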; settings: S. cerevisiae cln2 rad14 strain, stronger effect = higher value
Outline: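 Yeast carrying cln2 and rad14 alterations (cell cycle control and DNA damage repair) were exposed to compounds. Growth inhibition was measured against vehicle-treated controls.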

[5] = NCI Yeast Anticancer Drug Screen. Data for the bub3 strain (AID 167); settings: S. cerevisiae bub3 mutant strain, stronger effect = higher value
Outline: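 Steps: expose the mutant yeast strain to compound; grow alongside vehicle-treated cultures; measure growth; express inhibition against the vehicle cultures.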

[6] = NCI Yeast Anticancer Drug Screen. Data for the mlh1 rad18 strain (AID 175); settings: S. cerevisiae mlh1 rad18 strain growth inhibition, stronger effect = higher value
Outline: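 Growth inhibition of the yeast strain was measured after compound exposure and expressed relative to vehicle-treated controls. The strain carries defined defects in DNA damage repair.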

[7] = at 5.0 µM (retest, dose inferred, filed as 0.5)
[8] = at 50.0 µM (retest, dose inferred, filed as 5.0)

Row | SMILES | growth inhibition [1, 7] | growth inhibition [1, 8] | growth inhibition ([1]; at 50.0 µM) | growth inhibition [2, 7] | growth inhibition [2, 8] | growth inhibition ([2]; at 50.0 µM) | growth inhibition [3, 7] | growth inhibition [3, 8] | growth inhibition ([3]; at 50.0 µM) | growth inhibition [4, 7] | growth inhibition [4, 8] | growth inhibition ([4]; at 50.0 µM) | growth inhibition [5, 7] | growth inhibition [5, 8] | growth inhibition ([5]; at 50.0 µM) | growth inhibition [6, 7] | growth inhibition [6, 8] | growth inhibition ([6]; at 50.0 µM)
1 | CC(Br)CN(CC(C)Br)c1ccc2c(c1)Cc1ccccc1-2 (stereo not drawn) | 12% (inactive) | 73% (active) | 82.8% (active) | 2% (inactive) | 69% (inactive) | 70.4% (active) | 8% (inactive) | 87% (active) | 93.2% (active) | -16% (inactive) | 85% (active) | 56.3% (inactive) | -7% (inactive) | 92% (active) | 85.5% (active) | 2% (inactive) | 82% (active) | 91.7% (active)
2 | Nc1ncc(CCCCc2ccc(NC(=O)Nc3ccc(S(=O)(=O)F)cc3)cc2)c(N)n1 | -1% (inactive) | 60% (inactive) | 98.5% (active) | -15% (inactive) | 60% (inactive) | 99.5% (active) | -17% (inactive) | 75% (active) | 99.2% (active) | -8% (inactive) | 57% (inactive) | 92.8% (active) | -4% (inactive) | 48% (inactive) | 98.8% (active) | 4% (inactive) | 84% (active) | 99.2% (active)
3 | CCN(CC)P1(=O)OC(c2ccccc2)=CCN1c1ccc(OC)cc1 (stereo not drawn) | 0% (inactive) | 85% (active) | 97.3% (active) | -1% (inactive) | 82% (active) | 95.3% (active) | -24% (inactive) | 95% (active) | 97.8% (active) | -7% (inactive) | 78% (active) | 83% (active) | 10% (inactive) | 91% (active) | 96.2% (active) | 2% (inactive) | 91% (active) | 96.3% (active)
4 | C[N+](C)(C)CC1CCC(C[N+](C)(C)C)C1=O (stereo not drawn) | -1% (inactive) | 6% (inactive) | -1.75% (inactive) | 11% (inactive) | 26% (inactive) | -1.05% (inactive) | 0% (inactive) | -47% (inactive) | -4.05% (inactive) | -7% (inactive) | 5% (inactive) | 16.3% (inactive) | -2% (inactive) | 6% (inactive) | 27.5% (inactive) | -3% (inactive) | 3% (inactive) | -14.2% (inactive)
5 | CC1=CCC2(C)C3CCC4(C)C(O)CCC4C3CCC2(C)C1 (stereo not drawn) | -17% (inactive) | 90% (active) | 70.8% (active) | -17% (inactive) | 95% (active) | 11.9% (inactive) | -6% (inactive) | 97% (active) | 63.8% (inactive) | -6% (inactive) | 83% (active) | 9.1% (inactive) | -25% (inactive) | 94% (active) | 39.5% (inactive) | -10% (inactive) | 96% (active) | 58.6% (inactive)
6 | ClCCN(CCCl)CCN1c2ccccc2Sc2ccc3ccccc3c21 | 3% (inactive) | 31% (inactive) | 80% (active) | 2% (inactive) | 53% (inactive) | 40% (inactive) | 7% (inactive) | 81% (active) | 95.8% (active) | -7% (inactive) | 18% (inactive) | 70.9% (active) | -5% (inactive) | 42% (inactive) | 40.6% (inactive) | 12% (inactive) | 78% (active) | 83.5% (active)
7 | C1CN([PH+](N2CC2)N2CC2)CCO1.C1CN([PH+](N2CC2)N2CC2)CCO1.[I][Pt][I] | 0% (inactive) | 9% (inactive) | 36.8% (inactive) | 2% (inactive) | 5% (inactive) | 23.7% (inactive) | 1% (inactive) | 5% (inactive) | 52.2% (inactive) | 4% (inactive) | 1% (inactive) | 17.9% (inactive) | 1% (inactive) | 15% (inactive) | 96.5% (active) | 1% (inactive) | 7% (inactive) | 6.4% (inactive)
8 | ClCCN(CCCl)c1ccc(CN2CCCN(Cc3ccc(N(CCCl)CCCl)cc3Cl)C2c2ccncc2)c(Cl)c1 | 2% (inactive) | 91% (active) | 93.5% (active) | 4% (inactive) | 96% (active) | 96.8% (active) | -4% (inactive) | 96% (active) | 93.9% (active) | -5% (inactive) | 94% (active) | 43.9% (inactive) | 0% (inactive) | 93% (active) | 1.9% (inactive) | 9% (inactive) | 95% (active) | 97.1% (active)
9 | Cc1ccccc1NC(=O)CBr | 39% (inactive) | 98% (active) | 98.5% (active) | 12% (inactive) | 99% (active) | 98.6% (active) | 37% (inactive) | 99% (active) | 99.3% (active) | 18% (inactive) | 98% (active) | 95.5% (active) | -38% (inactive) | 99% (active) | 98.2% (active) | 37% (inactive) | 99% (active) | 98.3% (active)
10 | Cc1cccc(OCC(O)CN2CC2)c1 (stereo not drawn) | 2% (inactive) | 64% (inactive) | 87.4% (active) | 4% (inactive) | 52% (inactive) | 89.8% (active) | 4% (inactive) | 78% (active) | 89.4% (active) | 4% (inactive) | 34% (inactive) | 87.8% (active) | -1% (inactive) | 34% (inactive) | 87.8% (active) | 2% (inactive) | 95% (active) | 88.5% (active)
11 | CCN(CC)CC(=O)c1ccc2c(ccc3ccccc32)c1 | 15% (inactive) | 98% (active) | 99.2% (active) | 26% (inactive) | 100% (active) | 99.5% (active) | 6% (inactive) | 99% (active) | 99.5% (active) | -1% (inactive) | 97% (active) | 99.3% (active) | 8% (inactive) | 99% (active) | 99.2% (active) | 43% (inactive) | 99% (active) | 99.3% (active)
12 | O=C(OCc1ccccc1)C(C(Cl)c1ccccc1)N(Cc1ccccc1)Cc1ccccc1 (stereo not drawn) | -2% (inactive) | 53% (inactive) | 90.8% (active) | 3% (inactive) | 65% (inactive) | 81.2% (active) | -1% (inactive) | 50% (inactive) | 85.5% (active) | 1% (inactive) | 53% (inactive) | 89.8% (active) | -1% (inactive) | 49% (inactive) | 67.7% (inactive) | -1% (inactive) | 56% (inactive) | 86.5% (active)
13 | N#CN(Cc1ccccc1)C(c1ccccc1)(c1ccccc1)c1ccccc1.[Cl][Sn]([c]1ccccc1)([c]1ccccc1)[c]1ccccc1 | 99% (active) | 91% (active) | 97.3% (active) | 100% (active) | 94% (active) | 98.3% (active) | 100% (active) | 91% (active) | 98% (active) | 99% (active) | 85% (active) | 97.5% (active) | 99% (active) | 87% (active) | 98.1% (active) | 99% (active) | 88% (active) | 98% (active)
14 | FC(F)(F)C1(C(F)(F)F)O[Te]2(OC1(C(F)(F)F)C(F)(F)F)OC(C(F)(F)F)(C(F)(F)F)C(C(F)(F)F)(C(F)(F)F)O2 | 10% (inactive) | 79% (active) | 63.7% (inactive) | 10% (inactive) | 89% (active) | 96.3% (active) | 23% (inactive) | 86% (active) | 95.5% (active) | 14% (inactive) | 84% (active) | 90.2% (active) | 20% (inactive) | 96% (active) | 89.2% (active) | 11% (inactive) | 91% (active) | 92% (active)
15 | Oc1ccc(Cl)cc1Sc1cc(Cl)ccc1O | 99% (active) and 98% (active) and 90% (active) | 100% (active) and 99% (active) | 99.3% (active) and 41% (inactive) and 99.6% (active) | 98% (active) and 94% (active) and 68% (inactive) | 100% (active) and 99% (active) | 99.5% (active) and 99.7% (active) | 96% (active) and 98% (active) and 88% (active) | 99% (active) and -8% (inactive) | 99.5% (active) and 99.6% (active) and 99.7% (active) | 98% (active) and 94% (active) | 100% (active) and 99% (active) | 99% (active) and 99.3% (active) and 99.2% (active) | 99% (active) and 88% (active) and 68% (inactive) | 100% (active) and 99% (active) | 99.3% (active) and 99.5% (active) and 99.6% (active) | 99% (active) and 89% (active) | 100% (active) and 99% (active) | 99.3% (active) and 99.5% (active) and 99.4% (active)
16 | N=C(N)c1ccccc1 | 12% (inactive) | 79% (active) | -2.25% (inactive) and 80.2% (active) | -1% (inactive) | 20% (inactive) | 5.4% (inactive) and 2.1% (inactive) | 2% (inactive) | 23% (inactive) | -1.6% (inactive) and 17.9% (inactive) | 6% (inactive) | 13% (inactive) | -0.6% (inactive) and 49.5% (inactive) | -2% (inactive) | 8% (inactive) | 6.9% (inactive) and 25.4% (inactive) | -2% (inactive) | 22% (inactive) | -14.5% (inactive) and 46.6% (inactive)
